Laboratory results reported in the supplement of paper PMC11219838.

Tests used:
Details in all cases: 60 µM; 5 days; temperature: 20 °C
[1] = tested on: Meloidogyne hapla J2; assay: proportion of mobile M. hapla J2 relative to DMSO control (fraction of DMSO control); higher = more viable, less nematicidal, active = 0.7 or less
How it was run: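 About 25 M. hapla J2 were added per 96-well well in distilled water, and compound was pinned to 60 µM final (0.6% v/v DMSO). Sealed plates were shaken at 200 rpm for 5 days at 20 °C, then 2 µL 1 M NaOH was added before microscopic mobility scoring. Mobility was divided by the mean of eight DMSO wells on the same plate, and two biological replicates were averaged.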

[2] = tested on: Caenorhabditis elegans dauer (daf-2(e1370)); assay: proportion of mobile C. elegans dauer larvae relative to DMSO control (fraction of DMSO control); higher = more viable, less nematicidal, active = 0.63 or less; extreme values may be limits of the assay
How it was run: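 Synchronized C. elegans daf-2(e1370) larvae were held at 25 °C for 48 h on MYOB plates with E. coli OP50 to form dauers, and about 20 dauers were added per 96-well well in liquid NGM. Compound was pinned to 60 µM final (0.6% v/v DMSO), and sealed plates were shaken at 200 rpm for 5 days at 20 °C. The proportion of mobile worms was scored under a dissection microscope relative to DMSO controls and averaged over two biological replicates.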

[3] = tested on: Ditylenchus dipsaci; assay: proportion of mobile D. dipsaci (mixed stage) relative to DMSO control (fraction of DMSO control); higher = more viable, less nematicidal, active = 0.86 or less; extreme values may be limits of the assay
How it was run: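 D. dipsaci were grown on pea plants in Gamborg B-5 agar and extracted through a filter funnel into water, and about 20 worms were added per 96-well well in distilled water. Compound was pinned to 60 µM final (0.6% v/v DMSO), and sealed plates were shaken at 200 rpm for 5 days at 20 °C. After 2 µL 1 M NaOH was added, mobile worms were scored microscopically. Mobility was expressed relative to DMSO controls and averaged over two biological replicates.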

COc1ccc(Br)cc1-c1noc(-c2ccncc2)n1
inactive: proportion of mobile M. hapla J2 [1] 0.759 | proportion of mobile C. elegans dauer larvae [2] 1 | proportion of mobile D. dipsaci [3] 1

Cn1c(SCc2nc(-c3ccccc3)no2)nnc1-c1ccco1
inactive: proportion of mobile M. hapla J2 [1] 0.98 | proportion of mobile C. elegans dauer larvae [2] 1 | proportion of mobile D. dipsaci [3] 1

O=C(Nc1ccccc1-c1nc(-c2ccncc2)no1)c1ccc(Cl)cc1
inactive: proportion of mobile M. hapla J2 [1] 0.909 | proportion of mobile C. elegans dauer larvae [2] 1 | proportion of mobile D. dipsaci [3] 1

COc1ccc(Cl)cc1-c1noc(COc2ccccc2C)n1
inactive: proportion of mobile M. hapla J2 [1] 0.977 | proportion of mobile C. elegans dauer larvae [2] 1 | proportion of mobile D. dipsaci [3] 1

Cc1ccccc1-c1nc(-c2ccc3c(c2)OCO3)no1
inactive: proportion of mobile M. hapla J2 [1] 0.848 | proportion of mobile C. elegans dauer larvae [2] 1 | proportion of mobile D. dipsaci [3] 0.933

CCc1nnc(NC(=O)CSc2nnc(-c3cccc(C)c3)o2)s1
inactive: proportion of mobile M. hapla J2 [1] 0.815 | proportion of mobile C. elegans dauer larvae [2] 1 | proportion of mobile D. dipsaci [3] 1

CCOc1ccccc1-c1nnc(SCC(=O)N2CCC(C)CC2)o1
inactive: proportion of mobile M. hapla J2 [1] 0.856 | proportion of mobile C. elegans dauer larvae [2] 1 | proportion of mobile D. dipsaci [3] 1

Cc1ccc(-c2nnc(SCc3ccccc3C)o2)cc1
inactive: proportion of mobile M. hapla J2 [1] 1.06 | proportion of mobile C. elegans dauer larvae [2] 1 | proportion of mobile D. dipsaci [3] 1

Cc1cccc(NC(=O)CSc2nnc(-c3ccncc3)o2)c1C
inactive: proportion of mobile M. hapla J2 [1] 1.02 | proportion of mobile C. elegans dauer larvae [2] 1 | proportion of mobile D. dipsaci [3] 1

COc1ccc(-c2noc(-c3cccc(C)c3)n2)cc1
inactive: proportion of mobile M. hapla J2 [1] 1.08 | proportion of mobile C. elegans dauer larvae [2] 0.889 | proportion of mobile D. dipsaci [3] 1

O=C(CSc1nnc(-c2ccccc2)o1)NC1CC2CCC1C2 (stereo unspecified)
inactive: proportion of mobile M. hapla J2 [1] 0.795 | proportion of mobile C. elegans dauer larvae [2] 1 | proportion of mobile D. dipsaci [3] 1

COc1nc(C)ccc1-c1noc(-c2ccccc2Br)n1
inactive: proportion of mobile M. hapla J2 [1] 0.917 | proportion of mobile C. elegans dauer larvae [2] 1 | proportion of mobile D. dipsaci [3] 1
